FLuc counter = firefly luciferase modulation, counter-screen for miR-21 project | P08659 | purified FLuc, Km substrates, luminescence inhibition | Potency, µM (top dose mostly 57.5 µM), without a hit: at the top dose activity change, negative = inhibition, most hits filed as inhibitors | hit rate 6.9% among 360,000;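 further: plate controls were vehicle for no effect and reference inhibitor for full effect; nearly all actives have a fitted effect of over 55% in size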
Target sequence (P08659 whole entry, looked up): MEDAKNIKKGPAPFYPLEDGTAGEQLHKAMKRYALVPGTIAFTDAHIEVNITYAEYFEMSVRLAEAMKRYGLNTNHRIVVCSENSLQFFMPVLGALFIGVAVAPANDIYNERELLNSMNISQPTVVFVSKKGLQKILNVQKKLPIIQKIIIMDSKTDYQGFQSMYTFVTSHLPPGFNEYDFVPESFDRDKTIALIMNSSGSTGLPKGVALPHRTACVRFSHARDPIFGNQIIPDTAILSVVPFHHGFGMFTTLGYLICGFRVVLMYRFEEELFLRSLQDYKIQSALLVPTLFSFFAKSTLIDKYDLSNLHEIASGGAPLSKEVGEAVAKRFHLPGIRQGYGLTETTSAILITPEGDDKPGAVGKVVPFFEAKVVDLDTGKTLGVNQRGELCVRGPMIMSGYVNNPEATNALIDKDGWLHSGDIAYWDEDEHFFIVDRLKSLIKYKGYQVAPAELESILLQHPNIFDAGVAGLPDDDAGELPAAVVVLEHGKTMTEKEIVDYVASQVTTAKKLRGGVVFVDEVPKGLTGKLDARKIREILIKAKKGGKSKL
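Purified P. pyralis luciferase, 10 nM final, with Km-level 10 uM D-luciferin and 10 uM ATP in 50 mM Tris acetate pH 7.5, 10 mM Mg acetate, 0.01% Tween-20, 0.05% BSA; 6-point qHTS titration about 60 µM downward; luminescence read.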
SMN2 splice enh = enhancers of SMN2 splice variant expression; HEK293 SMN2-luciferase splicing reporter, luminescence, 30-36 h; Potency, µM (doses to about 46.1 µM), without a hit: top-dose activity change, positive = activation, hits mostly activators; hit rate 2.8% among 210,000; further: % of control where 0% means no effect; nearly all actives have a fitted effect of over 55% in size
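qHTS luciferase splicing reporter: luminescence rises when SMN2 exon 7 is included in transfected HEK293 cells. Compound exposure lasted 30-36 h at 37C, with 4.5 mM final sodium butyrate as control, followed by a ONE-Glo read.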
NPC1 promoter act = NPC1 promoter activation; Huh7 NPC1 promoter luciferase reporter, 24 h; Potency, µM (series often up to 9.22 µM), for the others: top-dose activation, most hits filed as activators; hit rate 2.4% among 320,000; further: % of control where 0% means no effect; nearly all actives have a fitted effect of over 60% in size
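Quantitative HTS used a cell-based reporter: Huh7 cells stably bearing the NPC1 promoter upstream of luciferase were treated with compounds for 24 h, and promoter activation was read as luminescence.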
Rab9 prom act = Rab9 promoter activation. Huh7 Rab9 promoter-luciferase reporter, luminescence, 24 h. Potency, µM (top dose mostly 9.22 µM), inactives show at the top dose activation, negative = inhibition, actives largely listed as activators. hit rate 2.8% among 320,000; further: % of control where 0% means no effect; nearly all actives have a fitted effect of over 60% in size
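Steps: seed 1500 Huh7 Rab9-luc cells per well, rest 2 h at 37 °C; add compound in DMSO; incubate 24 h; add luciferase reagent, 10 min ambient; read luminescence.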
ELG1 DNA repair = inhibitors of ELG1-dependent DNA repair in HEK293T cells; Potency, µM (highest dose often 46.1 µM), for inactives: at the highest dose activity change, negative = inhibition, actives largely listed as inhibitors; AID 504467; HEK293T ELG1-luciferase reporter, luminescence, 16 h; DNA damage induced by 5-fluorouridine; hit rate 2.3% among 330,000; further: on the % scale 0 is the no-effect control and ±100 the full control effect; nearly all actives have a fitted effect of over 55% in size
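Step one: seed 2,000 cells per well. Step two: pin-transfer compound or DMSO alongside 5-fluorouridine. Step three: incubate 16 hr, 37 °C, 5% CO2. Step four: add ONE-Glo, wait 30 min, read luminescence.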
ELG1 genotoxic = induces genotoxicity in HEK293T cells with luciferase-tagged ELG1; Potency, µM (titrated, usually from 46 µM), for inactives: top-dose activity change, positive = activation, actives largely listed as activators; AID 504466; HEK293T ELG1-luciferase reporter, luminescence, 16 h; hit rate 1.3% among 330,000; further: % of control where 0% means no effect; nearly all actives have a fitted effect of over 60% in size
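After overnight (16 hr) compound treatment at 37 °C, ELG1-luciferase HEK293T cells were lysed with ONE-Glo; luminescence quantified 30 min later at room temperature.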
An asterisk follows results filed as active; ? = inconclusive; . = no result given; [ ] = another dose, or the depositor's remark. An excerpt weighted towards active compounds, which were near 9.3% of everything screened. The call rests on the fitted dose curve; in most records, active means well fitted curve in the direction sought with a large enough effect; inconclusive means small, poorly fitted or top-dose-only effect, or another doubt; inactive means no such curve, though single readings can be large; an effect the other way counts as inactive or inconclusive. Potency means the concentration at half of the fitted maximal effect.

SMILES	FLuc counter	SMN2 splice enh	NPC1 promoter act	Rab9 prom act	ELG1 DNA repair	ELG1 genotoxic
Cc1ccc(NC(=O)Nc2ccccc2C(N)=O)cc1	2.7µM*	.	17%	15%	?	12%
CC(C)(C)c1ccc(COc2ccsc2C(=O)O)cc1	15µM*	16%	10%	?	?	18%
CCOc1c(Cl)cc(C(=O)Nc2ccccc2C(=O)O)cc1Cl	19µM*	?	25%	?	?	1%
COCCn1c(C)cc(C(=O)CSc2nncn2-c2ccccc2)c1C	19µM*	4%	0%	-1%	?	7%
ClCC1CSC(=NC23CC4CC(CC(C4)C2)C3)O1 (stereo unspecified)	-1%	.	-1%	-5%	?	-3%
O=C1Nc2ccccc2Nc2ncccc21	3%	?	-4%	4%	?	-1%
C/C=C/c1ccccc1OCc1ccc(C(=O)O)o1	-15%	.	-2%	-6%	8%	6%
COc1cc2[nH]c(C(=O)N3CCc4ccccc43)cc2c(OC)c1OC	17µM*	.	24%	?	?	?
O=C(CCC(=O)Nc1ccc(F)cc1)N/N=C/c1cc([N+](=O)[O-])ccc1O	-11%	10%	-3%	-6%	?	-6%
Cc1c(C(=O)NC(=S)NCC(C)C)oc2ccccc12	3µM*	13µM*	2.8µM*	?	?	?
CC(C)(C)c1ccc(C(=O)NC(=S)N2CCCC2)cc1	9.5µM*	.	4%	-7%[1.84 µM]	?	1%
COc1cccc(CN2C(=O)C(C)N(C(=O)c3c(F)cccc3F)c3ccccc32)c1 (stereo unspecified)	-4%	.	-17%	-11%[1.84 µM]	?	-11%
O=C(NCc1cccc(Cl)c1)C1CCCN(c2nn3cc(-c4ccc(F)cc4)nc3s2)C1 (stereo unspecified)	9.5µM*	.	.	.	.	.
COc1ccc(Cn2c(-c3ccc(OC)cc3)nc3ccccc32)cc1	?	-38%	-2%	-2%	?	-4%
Cc1ccc(C(=O)Nc2ccccc2C(=O)NC(Cc2ccccc2)C(=O)O)cc1 (stereo unspecified)	11µM*	13%	14%	24%	?	13%
N#C/C(=N\Nc1ccc(S(=O)(=O)N2CCc3ccccc32)cc1)C(N)=S	?	-41%	-2%	-12%	6.5µM*	-18%
O=C(O)c1cc2cc(Oc3ccccc3)ccc2[nH]1	?	.	-1%	4%	-4%	2%
CCCOc1cccc(C(=O)Nc2cc(NC(=O)c3ccco3)ccc2OC)c1	?	-35%	1%	-1%	?	-21%
O=C(CSc1nnc(Cn2nnc(-c3ccccc3)n2)n1-c1ccccc1)Nc1ccccc1	1%	-3%	0%	6%	-4%	-31%
O=C(Cc1ccccc1)Nc1ccc(C(=O)Nc2ccc(O)cc2)cc1	3%	.	-5%	3%	-2%	-5%
Cc1cc(C)n(CCNC(=O)c2cc(COc3ccc4ncccc4c3)on2)n1	-18%	.	-4%	-7%	?	-5%
NC(=O)CC(NC(=O)Cc1ccc(Br)cc1)c1ccc(N2CCC(N3CCCCC3)CC2)c([N+](=O)[O-])c1 (stereo unspecified)	9%	.	1%	2%	?	4%
O=C(Nc1ncc(Cc2cccc(Cl)c2)s1)C1=NCCN1	-2%	10%	-6%	-6%	19%	-10%
COc1cccc(C(=O)Nc2ccccc2C(=O)N2CCCC2)c1	1%	-42%	2%	-1%	9%	-5%
COc1ccc(-c2cnnc(N/N=C/c3ccc(O)c(O)c3)n2)cc1	2.7µM*	?	-13%	-9%	-24%	12%
SMILES	FLuc counter	SMN2 splice enh	NPC1 promoter act	Rab9 prom act	ELG1 DNA repair	ELG1 genotoxic
Cc1ccc2scc(N3CCCCC3)c(=O)c2c1	0.85µM*	.	.	.	.	.
Cc1cc(C)n2nc(C(=O)Nc3cccc(S(=O)(=O)N4CCCC4)c3)nc2n1	-2%	.	-7%	-4%	-3%	3%
Cc1cc(N2CCOCC2)ncc1[N+](=O)[O-]	3%	14%	-1%	-2%	-10%	2%
CCOC(=O)c1sc(NC(=O)c2ccc(Br)o2)cc1C	3.4µM*	11µM*	4µM*	1.6µM*	?	2.3µM*
CN(C)CCCN(Cc1ccccc1)C(=S)Nc1cccc(C(F)(F)F)c1	-3%	.	-2%	-5%	4%	-1%
c1ccc2cc(Sc3ncnc4c3oc3ccccc34)ccc2c1	17µM*	-21%	?	?	0%	1%
O=C(Nc1ccccc1Cl)C(=O)c1cn(CC(=O)N2CCOCC2)c2ccccc12	0.38µM*	.	3.5µM*	2.5µM*	?	?
C/C(=N\NC(=O)c1ccc(Cn2cc([N+](=O)[O-])cn2)o1)c1cccc(NC(=O)C(C)C)c1	-1%	-15%	-6%	2%	?	-1%
CCCCCn1cnc2sc(-c3ccccc3)cc2c1=O	6.7µM*	?	2.5µM*	2.2µM*	?	13%
O=c1oc(/C=C/c2ccco2)nc2sc3c(c12)CCC3	0.95µM*	15%	18%	16%	21%	0%
CCOc1ccc(C2C=C(c3ccccc3)Nc3nnnn32)cc1 (stereo unspecified)	0%	14%	2.8µM*	1.6µM*	?	?
Cc1ccc(N=Nc2[nH]c3ccccc3c2O)cc1	?	13µM*	5%	19%	?	?
COc1ccc(OC)c(NC(=O)C2CCC(CNc3c(N4CCC(C)CC4)c(=O)c3=O)CC2)c1 (stereo unspecified)	1%	16µM*	-5%	-8%	?	27%
CN(C)S(=O)(=O)c1cccc(NC(=S)N/N=C/c2ccco2)c1	?	.	2%	1%	-6%	-2%
Cc1cc(NC(=O)c2sccc2C)n(-c2cccc(Cl)c2)n1	27µM*	-3%	2%	3%	?	3%
Cc1cccc(C(=O)NC(=S)Nc2ccc(N3CCOCC3)cc2)c1	?	-5%	0%	16%	-5%	-1%
O=Cc1cn(-c2ccccc2)nc1-c1cc2ccccc2oc1=O	-1%	-18%	12%	13%	?	5%
CC1Cc2cc(S(=O)(=O)N3CCC(C(N)=O)CC3)ccc2N1C(=O)C1CC1 (stereo unspecified)	1%	.	-2%	-3%	-1%	0%[9.26 µM]
CC(C)c1ccc(C2Sc3ccccc3NC3=C2C(=O)c2ccccc23)cc1 (stereo unspecified)	6µM*	-27%	.	.	.	.
Cc1nc2cc(Nc3nnc(-c4ccccc4)c4ccccc34)ccc2n1C	0.67µM*	.	3.5µM*	?	?	?
O=C(NC(=S)NNC(=O)c1cnccn1)c1ccc(F)cc1	-2%	-63%	-10%	-23%	5.2µM*	0%
CCN1CCC[C@H]1CNC(=O)c1c(OC)ccc(Br)c1OC	-1%	-4%	1%	-1%	8%	-7%

High-throughput results deposited in PubChem by National Center for Advancing Translational Sciences (NCATS).
